# Results reported in PubChem BioAssay (NCATS).
# Inconclusive results are not listed. A call without a number means that no potency is given here. Active and inactive are the calls of the source. Calls follow the shape of the dose curve; as a rule, active = well fitted inhibition curve with a large enough effect; inconclusive = small, poorly fitted or top-dose-only effect; inactive = flat fitted curve, though single readings scatter.
# Target: Voltage-gated inwardly rectifying potassium channel KCNH2 (Homo sapiens) (UniProt Q12809)
# Experiment: qHTS Assay for Small Molecule Inhibitors of the Human hERG Channel Activity (AID 588834);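 also: lower thallium flux fluorescence means stronger hERG block; nearly all actives have a fitted effect of over 50% in size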
# Settings: U2OS BacMam hERG, FluxOR thallium flux fluorescence; series mostly up to 46.1 µM
# In short: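 hERG block measured as reduced thallium-dye (FluxOR) fluorescence after stimulation buffer addition, read over 2 min. Cells were hERG-BacMam-transduced U2OS exposed to compound ~10 min […]; concentration-response fitted with Hill equation for AC50.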
# Potency is read from the fitted curve at half-maximal effect.
# Chain of Voltage-gated inwardly rectifying potassium channel KCNH2 (Homo sapiens) (Q12809 whole entry, looked up): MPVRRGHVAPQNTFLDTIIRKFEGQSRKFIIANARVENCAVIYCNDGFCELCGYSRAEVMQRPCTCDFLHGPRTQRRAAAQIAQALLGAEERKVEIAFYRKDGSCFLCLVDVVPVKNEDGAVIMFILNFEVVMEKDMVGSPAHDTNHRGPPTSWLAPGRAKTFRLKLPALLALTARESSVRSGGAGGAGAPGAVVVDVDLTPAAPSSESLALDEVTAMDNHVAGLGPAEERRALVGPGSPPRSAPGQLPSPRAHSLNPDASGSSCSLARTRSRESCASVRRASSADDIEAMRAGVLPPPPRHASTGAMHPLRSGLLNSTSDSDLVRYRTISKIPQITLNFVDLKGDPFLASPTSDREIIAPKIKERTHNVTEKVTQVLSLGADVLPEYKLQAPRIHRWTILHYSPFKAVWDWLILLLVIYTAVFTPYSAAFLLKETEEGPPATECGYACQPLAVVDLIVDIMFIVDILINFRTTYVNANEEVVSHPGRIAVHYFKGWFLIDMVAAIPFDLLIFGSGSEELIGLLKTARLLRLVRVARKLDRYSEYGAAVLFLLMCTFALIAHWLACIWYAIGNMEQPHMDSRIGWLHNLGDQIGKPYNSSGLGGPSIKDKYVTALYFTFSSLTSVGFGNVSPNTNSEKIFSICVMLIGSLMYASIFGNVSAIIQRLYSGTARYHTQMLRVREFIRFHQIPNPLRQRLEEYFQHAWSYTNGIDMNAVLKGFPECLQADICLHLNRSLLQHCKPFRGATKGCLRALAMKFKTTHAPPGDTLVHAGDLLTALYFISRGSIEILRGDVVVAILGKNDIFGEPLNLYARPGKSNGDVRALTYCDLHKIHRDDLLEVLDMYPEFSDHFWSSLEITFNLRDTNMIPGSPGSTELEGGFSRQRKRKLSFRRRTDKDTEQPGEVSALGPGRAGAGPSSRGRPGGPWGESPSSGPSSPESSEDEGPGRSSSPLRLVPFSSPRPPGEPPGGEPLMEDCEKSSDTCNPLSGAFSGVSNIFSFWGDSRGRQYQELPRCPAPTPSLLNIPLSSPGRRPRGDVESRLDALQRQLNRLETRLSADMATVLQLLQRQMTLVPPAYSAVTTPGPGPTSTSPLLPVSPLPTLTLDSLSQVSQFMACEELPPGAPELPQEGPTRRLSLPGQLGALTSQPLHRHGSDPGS
row,SMILES,Potency
1,CN(C)C(N)=NCCC[C@H](N)C(=O)O,inactive
2,N#C/C(=C\c1ccc(O)c(O)c1)C(=O)NCc1ccccc1,12.6 µM (active)
3,Nc1c(CC(=O)O)cccc1C(=O)c1ccc(Br)cc1,inactive
4,CN(C)CCn1nnnc1SCC1=C(C(=O)O)N2C(=O)[C@@H](NC(=O)Cc3csc(N)n3)[C@H]2SC1,inactive
5,COC1=C(OC)C(=O)c2ccccc2C1=O,inactive
6,COc1cc2nc(N3CCN(C(=O)OCc4ccccc4)C(C(=O)NC(C)(C)C)C3)nc(N)c2cc1OC (stereo not drawn),inactive
7,O=C(O)CNC(=O)C(CS)Cc1ccccc1 (stereo not drawn),inactive
8,CN=c1nc(-c2ccccc2)n(-c2ccccc2)s1,11.2 µM (active)
9,NCCCCCCCCCCN,inactive
10,CCCSc1ccc2nc(NC(=O)OC)[nH]c2c1,inactive
11,O=C(O)[C@@H]1C[C@@H](C(=O)O)N1,inactive
12,O=C(/C=C/c1ccc(O)cc1)c1ccc(O)cc1O,3.98 µM (active)
13,O=C(Nc1cccc(C(=O)Nc2ccc(S(=O)(=O)O)c3cc(S(=O)(=O)O)cc(S(=O)(=O)O)c23)c1)Nc1cccc(C(=O)Nc2ccc(S(=O)(=O)O)c3cc(S(=O)(=O)O)cc(S(=O)(=O)O)c23)c1,inactive
14,CCCCCCCCCCCCCCCC(=O)NCC(COP(=O)([O-])OCC[N+](C)(C)C)OCC (stereo not drawn),inactive
15,NCCCS(=O)(=O)O,inactive
16,CC(=O)N[C@H](C(=O)O)C(C)(C)SN=O,inactive
17,CCCCCCCCCCCC(=O)[O][Sn]([CH2]CCC)([CH2]CCC)[O]C(=O)CCCCCCCCCCC,inactive
18,O=C(c1cc(O)c(O)c([N+](=O)[O-])c1)c1ccccc1F,inactive
